Reference: PubChem BioAssay AID743262 (National Center for Advancing Translational Sciences (NCATS), 2014)
The whole screen tested about 1,300 compounds, of which about 25 (2%) were called active. About 9% were inconclusive and are not listed. The sample as a whole holds a higher share of actives than the screen did. Values without a mark were called inactive. Calls come from the whole dose curve; as a rule, active = well fitted activation curve with a large enough effect; inconclusive = small, poorly fitted or top-dose-only effect; inactive = flat fitted curve, though single readings scatter.

What follows are molecules tested against Glucagon-like peptide 1 receptor (Homo sapiens) (UniProt P43220) (assay: qHTS of GLP-1 Receptor Agonists: Hit Validation). Conditions: HEK293 GLP-1R, cAMP-response luciferase, 4-6 h; series mostly up to 46.1 µM; activation: at the top concentration.
Description: The overall goal of this project was to develop a novel assay for discovering small molecule ligands for class B1 G protein-coupled receptors (GPCRs). Very few agonists (or inverse agonists) with generally weak activity for this entire group of physiologically important receptors are known to date. To establish proof-of-principle that this critical bottleneck can be overcome with a suitable screening approach, our studies focused on the class B1 receptor for glucagon-like peptide-1 (GLP-1R), a potential therapeutic target for diabetes and neurodegenerative disease. The assay was developed in a "mix and measure" format using a cell-based functional readout. Toward this goal, stably transfected HEK293 cell clones were established that co-express (i) a cAMP-responsive luciferase reporter gene, and (ii) GLP-1Rs that upon ligand interaction either stimulate (agonists) or inhibit (inverse agonists) luciferase activity. In different cell lines to be used for screening, expressed GLP-1Rs are specifically optimized for high sensitivity detection of either weak agonists (hypersensitive receptor) or inverse agonists (constitutively active receptor mutant). In addition, control cell lines were developed that express either the cAMP-responsive reporter gene without recombinant GLP-1Rs (enabling initial exclusion of GLP-1R independent effects of candidate probes), or the reporter gene together with wild type GLP-1Rs (for confirmation of probe activity at this receptor), or the reporter gene in combination with the constitutively active orphan receptor GPR119 (enabling initial exclusion of GLP-1R independent inhibitory effects of candidate inverse agonists). To that end, this assay was optimized for 1536-well format and screened against the MLSMR. NIH Molecular Libraries Probe Production Network [MLPCN] NIH Chemical Genomics Center [NCGC] Grant: NS064851 PI Name: Martin Beinborn, Tufts Medical Center
In a white solid 1536-well plate, 6 uL of cells are dispensed in DMEM without phenol red, 10% Nu serum, and 1% pen-strep medium. The plates are then incubated for 12 hours at 37 deg C at 5% CO2 before 23 nL of compounds are added. After a 4-6 hr incubation at37 deg C and 5% CO2, 3 uL of detection reagent are added and after a 12 min incubation at RT, a luminescent read is obtained on the ViewLux.
Potency is the fitted concentration of half-maximal effect.
Throughout, for activation: % of control where 0% means no effect.

Chain of Glucagon-like peptide 1 receptor (Homo sapiens) (P43220 whole entry, looked up): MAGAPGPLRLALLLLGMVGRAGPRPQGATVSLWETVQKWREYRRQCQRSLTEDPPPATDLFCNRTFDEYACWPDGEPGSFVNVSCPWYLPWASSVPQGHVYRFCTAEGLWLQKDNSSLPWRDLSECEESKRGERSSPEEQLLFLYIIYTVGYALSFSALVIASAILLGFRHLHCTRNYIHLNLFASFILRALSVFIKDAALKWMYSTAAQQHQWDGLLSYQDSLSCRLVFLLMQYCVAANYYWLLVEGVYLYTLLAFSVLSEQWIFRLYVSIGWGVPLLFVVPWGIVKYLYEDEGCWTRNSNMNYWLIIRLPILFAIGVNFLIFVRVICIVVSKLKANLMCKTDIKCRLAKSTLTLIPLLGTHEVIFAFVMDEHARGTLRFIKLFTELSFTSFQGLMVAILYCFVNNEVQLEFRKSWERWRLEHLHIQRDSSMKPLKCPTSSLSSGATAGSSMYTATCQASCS

Row | SMILES | Potency | activation [%]
1 | O=c1[nH]cnc2nc(-c3ccc(N(CCCl)CCCl)cc3)[nH]c12 |  | 17.1
2 | N#Cc1c(/N=C/c2ccc(O)cc2O)sc2c1C1CCN2CC1 |  | 12.4
3 | C[C@@H]1CN([C@H](C)CO)C(=O)CCCn2cc(nn2)CO[C@H]1CN(C)C(=O)Oc1ccc2ccccc2c1 |  | -0.911
4 | CC(Cc1ccc(O)cc1)NCC(O)c1ccc(O)c(O)c1 (stereo not given) | 9.2 nM (active) | 
5 | CN1CCN=C(c2ccccc2)c2cc(Cl)ccc21 |  | -0.229
